Compound activity deposited in PubChem BioAssay by NMMLSC.
Hits are enriched below; roughly 1.3% of the tested compounds scored in any of these assays.
RPL19A-GFP yeast = alters RPL19A-GFP fluorescence in TOR pathway yeast screen; S. cerevisiae RPL19A-GFP strain, flow cytometry, 3 h; hits give low values; percent response vs DMSO, % at 10 µM; 330,000 compounds, 0.3% hits; AID 2025;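 active = percent response vs DMSO below 50%; inconclusive = fewer than 70 events counted for the yeast strain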;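 also: median channel GFP fluorescence of the barcoded RPL19A-GFP strain; lower means less RPL19A-GFP as with rapamycin TOR inhibition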
AGP1-GFP MLPCN = modulators of TOR pathway AGP1-GFP in S. cerevisiae. S. cerevisiae AGP1-GFP multiplex flow cytometry, 3 h; GFP as percent of DMSO wells. GFP response vs DMSO, % at 10 µM. 320,000 compounds, 0.02% hits. AID 2066;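 active = GFP response relative to DMSO above a set limit, near screen average plus 3 SD, cut at about 150% in these data; inconclusive = fewer than 70 cells counted for the yeast strain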;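 also: median GFP channel fluorescence of the gated AGP1 strain per well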
LAP4 TOR yeast = alters LAP4-GFP fluorescence in TOR pathway yeast screen | S. cerevisiae LAP4-GFP multiplex, flow cytometry GFP, 3 h; median GFP as percent of DMSO wells | GFP response vs DMSO, % at 10 µM | 320,000 compounds, 0.34% hits;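 active = GFP response vs DMSO above a set limit, about the screen mean plus 3 SD, cut at about 150% in these data; inconclusive = under 70 cell events counted for the yeast strain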
Efflux pump mplx = blocks antifungal efflux pumps in multiplex yeast assay; S. cerevisiae Candida pump triplex, Nile Red efflux; inhibition, % at 10 µM; AID 485275; 330,000 compounds, 0.44% hits;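 active = plate passing quality check with inhibition over a set limit, or well fluorescence over plate mean plus 4 SD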;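 also: Nile Red retained in pooled yeast measured as flow cytometry median fluorescence; higher means more Nile Red kept so more efflux inhibition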
CIT2-GFP yeast = alters CIT2-GFP fluorescence in TOR pathway yeast screen. S. cerevisiae CIT2-GFP strain, flow cytometry, 3 h; 100 means same as DMSO wells. GFP response vs DMSO, % at 10 µM. 320,000 compounds, 0.065% hits. AID 2029;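 active = GFP response relative to DMSO above a set limit, near the screen mean plus 3 SD, cut at about 150% in these data; inconclusive = Fewer than 70 cells measured for a yeast strain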;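 also: ratio of well median GFP fluorescence to mean of DMSO wells on the plate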
MEP2-GFP yeast = yeast TOR pathway MEP2-GFP modulation. S. cerevisiae MEP2-GFP strain, flow cytometry GFP, 3 h; 100% = DMSO control level. GFP response vs DMSO, % at 10 µM. 330,000 compounds, 0.51% hits;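 active = GFP response versus DMSO above a set limit, roughly screen mean plus 3 SD, cut at about 180% in these data; inconclusive = fewer than 70 cells counted for a yeast strain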;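 also: median GFP fluorescence of the barcode-gated MEP2-GFP cells per well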
A number is an active result; i = inactive; ? = inconclusive; nt = not tested or not shown; + = active, no number; [ ] = remark or other dose.

SMILES	RPL19A-GFP yeast	AGP1-GFP MLPCN	LAP4 TOR yeast	Efflux pump mplx	CIT2-GFP yeast	MEP2-GFP yeast
Cc1c(Cl)cccc1NC(=S)N=Nc1c(O)n(CN2CCOCC2)c2ccccc12	i	i	i	29	i	i
CCCOc1ccc(-c2nc(N3CCN(CC)CC3)c3ccccc3n2)cc1	i	i	i	i	i	i
COc1ccccc1C(=O)Nc1nsc(-c2ccccc2)n1	i	i	151.3	i	i	i
COCCCNC(=O)C1CCCN(S(=O)(=O)c2cccc3nsnc23)C1 (configuration not stated)	i	i	i	i	i	i
O=C(NC(=S)Nc1ccc2ncccc2c1)c1ccccc1	i	i	i	i	i	i
O=c1ccn(CCc2c[nH]c3ccccc23)c2c1CCCC2	i	i	i	i	i	i
COc1cccc(NC(=O)[C@@H]2CCCN2C(=O)[C@@H]2Cc3ccccc3CN2C(=O)OC(C)(C)C)c1	19.2[may fluoresce violet]	i	i	i	?	i
COc1cc(C(C)=O)ccc1OCC(=O)NCCCn1nc(C)cc1C	i	i	i	i	i	i
Cc1ccc(C(=O)N2c3ccccc3NC(=O)C2C)cc1 (configuration not stated)	i	i	212	i	nt	247
CN(C(=O)c1ccc(NC(=O)Cc2ccc([N+](=O)[O-])cc2)cc1)C1CCCC1	i	i	i	i	i	i
Cc1cccc(C)c1NC(=O)C1CCCNC1 (configuration not stated)	20[may fluoresce violet]	?	i	i	?	253[may fluoresce violet]
COc1ccc(-c2nn(-c3ccccc3)cc2C(=O)NC(=S)NNC(=O)c2ccncc2)cc1	i	i	150	i	i	i
CS/C(=N\S(=O)(=O)c1ccccc1)c1ccccc1	i	i	i	i	i	i
CC(=O)N=c1c(C#N)cc2c(=O)n3cccc(C)c3nc2n1Cc1ccco1	i	i	i	i	?	198[may fluoresce violet]
CC(C)N=C(Nc1ccccc1)c1cccnc1	34.4[may fluoresce violet]	i	i	i	?	176.5[may fluoresce violet]
OC(COCc1ccc(Cl)cc1)CN1CCN(CC(O)COCc2ccc(Cl)cc2)CC1 (configuration not stated)	i	i	i	i	nt	i
COc1ccc(C(=O)Oc2ccc(/C=N/NC(=O)c3ccccc3OC)cc2[N+](=O)[O-])cc1	i	i	i	i	i	195.4
Cc1[nH]c(C)c(S(=O)(=O)NCc2ccc(F)cc2)c1C(=O)N1CCCC1	47[may fluoresce violet]	?	i	i	?	438[may fluoresce violet]
O=C(CN1C(=O)S/C(=C\c2cccc(Cl)c2)C1=O)NCCCn1ccnc1	50[may fluoresce violet]	?	i	i	?	707[may fluoresce violet]
Cc1cccn2c(=O)c3cc(C(=O)NCCc4ccccc4)c(=N)n(Cc4ccco4)c3nc12	i	?	i	i	?	400[may fluoresce violet]
N#Cc1cncc(-c2ccc3c(c2)OCCOCCOCCOCCOCCO3)n1	25[may fluoresce violet]	?	i	i	?	233[may fluoresce violet]
Cc1ccc(C(=O)N2CCN(S(=O)(=O)c3sc(C(=O)O)c(C)c3C(=O)O)CC2)s1	i	i	i	i	i	i
COc1ccc(-c2[nH]ncc2N=Nc2ccccc2)cc1	i	i	151.2	i	i	i
COc1ccc(-c2cc(C(F)F)n3ncc(C(=O)N4CCN(C(=O)c5ccco5)CC4)c3n2)cc1	i	i	i	0.8	i	i
COc1ccc2c(c1)cc(C(=O)N[C@@H](Cc1ccccc1)C(=O)O)n2C	18.1[may fluoresce violet]	?	i	i	?	467.4[may fluoresce violet]
SMILES	RPL19A-GFP yeast	AGP1-GFP MLPCN	LAP4 TOR yeast	Efflux pump mplx	CIT2-GFP yeast	MEP2-GFP yeast
CCOC(=O)c1ccc(NC(=O)Nc2ncccc2C)cc1	i	i	i	i	i	i
C/C(=N\NC(=O)COc1ccccc1-c1ccccc1)c1ccccn1	i	i	170.9	i	i	i
Cc1nnc2sc(SCC(=O)Nc3nccs3)nn2c1=O	22.1[may fluoresce violet]	?	i	i	?	235.2[may fluoresce violet]
COc1ccc(C(=O)NCCSc2ccccc2)cc1	i	i	i	i	i	i
CC1CCN(C(=O)COc2ncnc3ccccc23)CC1	46.4[may fluoresce violet]	?	i	i	?	288.7[may fluoresce violet]
O=C(O)c1ccc(/C=C2/SC(=S)N(Cc3ccccc3)C2=O)cc1	i	i	i	i	i	i
Cc1ccc(/C=N\NC(=O)C2CN(S(=O)(=O)c3ccccc3)CCN2S(=O)(=O)c2ccccc2)cc1 (configuration not stated)	24.1[may fluoresce violet]	?	i	i	?	204.1[may fluoresce violet]
CCc1ccc(-c2nc(CSCC(=O)N3CCN(c4ccccn4)CC3)c(C)o2)cc1	44.6[may fluoresce violet]	i	i	i	?	177.3[may fluoresce violet]
N#CCCn1cc(CNC2CCC(O)CC2)c2ccccc21 (configuration not stated)	45.6[may fluoresce violet]	?	i	i	?	244.8[may fluoresce violet]
Cc1c(C)n(-c2ccccc2)c2ncnc(NCCN(C)C)c12	i	i	i	i	i	i
CCC(CC)NC(=O)Cc1ccc(F)cc1	i	250.6[may fluoresce green]	921.3[may fluoresce green]	i	+[may fluoresce green]	+[may fluoresce green]
O=C(COC(=O)[C@@H]1CCCN1S(=O)(=O)c1ccccc1F)NCc1ccc2c(c1)OCO2	i	i	i	i	i	i
CC(C)(C)CN1C(N)=NC[C@H]1Cc1ccc(O)cc1	i	i	i	i	i	i
O=C(Nc1ccc(F)cc1)C1CCCN(c2cnccn2)C1 (configuration not stated)	i	i	152	i	i	i
Cc1cc(-c2n[nH]c(=S)n2/N=C/C=C/c2ccco2)n[nH]1	37[may fluoresce violet]	?	i	i	?	396[may fluoresce violet]
COCCNC(=O)C(c1ccc(C)cc1)N(Cc1ccco1)C(=O)CCC(=O)Nc1ccccn1 (configuration not stated)	i	i	i	i	?	209.7[may fluoresce violet]
O=S(=O)(c1cccc(S(=O)(=O)N2CCOCC2)c1)N1CCCCC1	39.8[may fluoresce violet]	?	i	i	?	279.0[may fluoresce violet]
O=C(N/N=C/c1cc(O)ccc1[N+](=O)[O-])c1ccc2c(c1)OCCO2	i	i	i	i	i	i
COc1ccc(-c2cc(C(F)F)n3ncc(C(=O)N4CCCCC4)c3n2)cc1	i	nt	i	i	i	i
COCCCN1C(=O)C2C(C(=O)Nc3cc(C)cc(C)c3)C3C=CC2(O3)C1C(=O)NC1CCCCC1 (configuration not stated)	i	i	i	i	i	216.7
CCOC(=O)C(=O)c1cn(C2OCC(OC(C)=O)C(OC(C)=O)C2OC(C)=O)c2ccccc12 (configuration not stated)	42.9[may fluoresce violet]	i	i	i	?	i
O=C(Nc1ccc(S(=O)(=O)N2CCCCC2)cc1)C1CCCCC1	i	i	i	i	?	256.0[may fluoresce violet]
c1ccc(-c2nc(N3CCCCCC3)nc(-n3ccnc3)n2)cc1	i	i	i	i	i	i
O=C(NN=Cc1cccc([N+](=O)[O-])c1)c1cc(-c2cccnc2)nc2ccccc12	i	i	i	i	i	i
CCOc1ccc(C(=O)NCC(=O)NCCCSc2ccccc2)cc1OCC	i	i	i	i	i	i
CC(C)(C)OC(=O)n1cc(/C=N/NC(=O)c2ccco2)c2ccccc21	i	i	i	i	153.8[may fluoresce green]	i
C#CC[N+]1(CC#Cc2ccccc2)CCOCC1	37.5[may fluoresce violet]	?	i	i	?	193.6[may fluoresce violet]
Cc1nc2ncnn2c(C)c1CCC(=O)NCCCN1CCN(c2cccc(Cl)c2)CC1	24.0[may fluoresce violet]	?	i	i	?	179.8[may fluoresce violet]
